This note sets out measurements from ChEMBL document CHEMBL3988442, “University of Dundee, Small-Polar-MMV Screening Library” (2021).

For some of these results: Entries with a potency or affinity are not part of this list.

Common to all, as to design: scale not given: direction of the effect not stated beside the values
The target of experiment [1] is Protein translocase subunit SecA (Escherichia coli (strain K12)) (UniProt P10408). Put plainly: Assay to Identify E. coli SecA ATPase Inhibitors. The class given is functional. The following applies: 30 µM.
Sequence of Protein translocase subunit SecA (Escherichia coli (strain K12)) (P10408 whole entry): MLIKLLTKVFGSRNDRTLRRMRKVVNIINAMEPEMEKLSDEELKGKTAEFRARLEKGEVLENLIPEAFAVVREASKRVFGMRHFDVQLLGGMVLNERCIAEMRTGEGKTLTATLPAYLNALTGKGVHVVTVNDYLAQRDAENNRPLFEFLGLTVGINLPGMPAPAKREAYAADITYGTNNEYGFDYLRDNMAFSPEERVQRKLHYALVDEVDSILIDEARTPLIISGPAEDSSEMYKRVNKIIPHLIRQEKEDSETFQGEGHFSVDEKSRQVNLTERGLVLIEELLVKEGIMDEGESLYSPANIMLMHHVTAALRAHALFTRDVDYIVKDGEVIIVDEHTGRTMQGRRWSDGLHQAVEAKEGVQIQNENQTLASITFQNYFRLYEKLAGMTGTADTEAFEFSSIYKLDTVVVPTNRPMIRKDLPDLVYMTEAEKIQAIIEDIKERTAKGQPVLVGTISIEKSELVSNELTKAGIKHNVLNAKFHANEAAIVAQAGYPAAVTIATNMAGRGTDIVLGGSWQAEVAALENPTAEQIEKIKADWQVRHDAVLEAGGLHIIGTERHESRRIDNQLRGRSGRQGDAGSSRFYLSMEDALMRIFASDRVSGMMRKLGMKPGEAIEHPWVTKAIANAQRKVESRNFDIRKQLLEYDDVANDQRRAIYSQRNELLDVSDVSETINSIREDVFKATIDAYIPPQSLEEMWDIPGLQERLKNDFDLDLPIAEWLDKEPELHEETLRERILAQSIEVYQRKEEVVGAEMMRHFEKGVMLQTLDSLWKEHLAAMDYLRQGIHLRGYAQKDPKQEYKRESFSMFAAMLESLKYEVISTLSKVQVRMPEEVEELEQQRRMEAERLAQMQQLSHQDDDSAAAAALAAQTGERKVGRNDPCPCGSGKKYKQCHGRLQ
In experiment [2] the target is T1, Ubiquitin-activating enzyme e1, putative (Leishmania donovani (strain BPK282A1)) (UniProt E9BSI1).
T1 sequence (whole entry): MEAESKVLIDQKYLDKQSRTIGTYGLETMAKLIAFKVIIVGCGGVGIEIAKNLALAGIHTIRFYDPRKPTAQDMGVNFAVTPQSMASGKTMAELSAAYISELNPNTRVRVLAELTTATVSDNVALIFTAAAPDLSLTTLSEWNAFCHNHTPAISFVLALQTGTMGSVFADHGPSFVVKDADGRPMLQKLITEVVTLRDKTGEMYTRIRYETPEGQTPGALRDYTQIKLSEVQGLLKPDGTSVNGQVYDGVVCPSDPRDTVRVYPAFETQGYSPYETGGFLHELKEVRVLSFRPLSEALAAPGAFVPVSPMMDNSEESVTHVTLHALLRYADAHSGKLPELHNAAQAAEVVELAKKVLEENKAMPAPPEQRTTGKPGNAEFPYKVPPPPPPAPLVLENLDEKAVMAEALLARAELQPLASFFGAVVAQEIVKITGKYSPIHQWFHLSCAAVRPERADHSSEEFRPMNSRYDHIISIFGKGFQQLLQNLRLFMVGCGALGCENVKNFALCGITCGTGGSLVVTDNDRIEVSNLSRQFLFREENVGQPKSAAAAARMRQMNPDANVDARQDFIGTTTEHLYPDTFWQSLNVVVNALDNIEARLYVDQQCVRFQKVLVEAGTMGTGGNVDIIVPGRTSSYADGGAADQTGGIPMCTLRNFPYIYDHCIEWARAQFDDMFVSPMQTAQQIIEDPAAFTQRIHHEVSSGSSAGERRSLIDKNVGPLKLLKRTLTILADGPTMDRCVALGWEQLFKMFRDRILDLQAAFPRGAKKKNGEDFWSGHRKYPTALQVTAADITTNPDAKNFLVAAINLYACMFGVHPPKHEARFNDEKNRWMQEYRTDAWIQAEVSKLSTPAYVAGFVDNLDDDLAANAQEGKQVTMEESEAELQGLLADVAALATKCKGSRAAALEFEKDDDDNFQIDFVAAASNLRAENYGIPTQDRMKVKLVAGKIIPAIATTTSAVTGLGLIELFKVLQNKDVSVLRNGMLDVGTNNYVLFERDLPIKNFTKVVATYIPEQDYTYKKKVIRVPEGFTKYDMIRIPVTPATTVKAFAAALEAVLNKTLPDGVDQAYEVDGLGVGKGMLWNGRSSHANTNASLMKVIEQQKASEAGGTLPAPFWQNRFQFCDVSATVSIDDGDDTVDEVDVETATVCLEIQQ
Put plainly: Leishmania donovani Ubiquitin Activating Enzyme (LdE1). Type of experiment: functional. The note with it: 30 µM.

In experiment [3] the target is AMP-activated protein kinase, AMPK (Homo sapiens) (UniProt P54646+O43741+P54619+Q9UGJ0+Q9Y478+Q13131+Q9UGI9). Put plainly: AMP-dependent Kinase enzyme assay. An in vitro enzyme assay that detects ADP turnover that is directly proportional to AMPK activity. This uses naive AMPK that is activated during the assay with MK-8722. The class given is functional. The note with it: 30 µM.

The target of experiment [4] is Sialic acid-binding Ig-like lectin 9 (Homo sapiens) (UniProt Q9Y336). The experiment in a line: Hs-Siglec9 ALPHAscreen SOP 20170721. The following applies: 10 µM. Background: Alpha assays give light when donor and acceptor beads are brought close together.
Sequence of Sialic acid-binding Ig-like lectin 9 (Homo sapiens) (Q9Y336 whole entry): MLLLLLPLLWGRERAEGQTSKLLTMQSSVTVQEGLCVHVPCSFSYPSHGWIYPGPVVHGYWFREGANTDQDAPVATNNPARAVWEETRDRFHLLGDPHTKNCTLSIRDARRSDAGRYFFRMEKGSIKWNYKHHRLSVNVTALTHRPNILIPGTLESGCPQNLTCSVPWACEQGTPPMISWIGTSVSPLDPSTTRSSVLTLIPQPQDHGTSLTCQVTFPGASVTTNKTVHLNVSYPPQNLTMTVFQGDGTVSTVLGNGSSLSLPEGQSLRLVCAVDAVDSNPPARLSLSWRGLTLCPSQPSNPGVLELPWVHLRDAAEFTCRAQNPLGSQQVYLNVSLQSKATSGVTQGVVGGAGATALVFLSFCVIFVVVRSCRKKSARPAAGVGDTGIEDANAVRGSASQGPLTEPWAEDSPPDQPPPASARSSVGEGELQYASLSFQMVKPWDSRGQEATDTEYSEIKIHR
The subject of a further experiment is Trypanosoma cruzi. Put plainly: Trypanosoma cruzi phosphomannomutase and mannose-1-phosphate guanylyltransferase assay. Type of experiment: functional. The note with it: 10 µM.
The target of experiment [5] is T2, Arginase-2, mitochondrial (Homo sapiens) (UniProt P78540).
T2 sequence (whole entry): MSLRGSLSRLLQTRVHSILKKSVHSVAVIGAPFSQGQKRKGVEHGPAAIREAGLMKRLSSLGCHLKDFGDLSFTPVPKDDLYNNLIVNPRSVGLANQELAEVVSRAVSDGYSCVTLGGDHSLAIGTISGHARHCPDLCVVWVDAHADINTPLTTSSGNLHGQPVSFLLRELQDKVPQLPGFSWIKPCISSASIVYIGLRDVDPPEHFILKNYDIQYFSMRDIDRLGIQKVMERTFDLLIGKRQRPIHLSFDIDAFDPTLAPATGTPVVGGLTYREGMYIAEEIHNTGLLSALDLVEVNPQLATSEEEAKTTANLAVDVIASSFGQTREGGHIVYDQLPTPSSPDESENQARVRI
The experiment in a line: in vitro enzyme assay to detect the production of urea directly proportional to the activity of Arginase II. Note: in the data most compounds retested in dose-response had high values. Type of experiment: functional. The note with it: 33.3 µM.

Experiment [6] has as its target T3, Proteasome subunit beta (Trypanosoma cruzi) (UniProt O96673).
T3 sequence (whole entry): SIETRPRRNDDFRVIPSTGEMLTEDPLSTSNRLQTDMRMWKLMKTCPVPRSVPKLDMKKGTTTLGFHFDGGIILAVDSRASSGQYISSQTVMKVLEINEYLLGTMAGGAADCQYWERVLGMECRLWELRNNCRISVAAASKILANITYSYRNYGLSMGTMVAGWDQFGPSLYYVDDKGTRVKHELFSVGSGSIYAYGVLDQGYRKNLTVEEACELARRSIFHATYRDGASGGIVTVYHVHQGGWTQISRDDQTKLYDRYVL
Put plainly: Trypanosoma cruzi proteasome chymotrypsin-like activity (TcProtChymo) assay. Note: in the data most compounds retested in dose-response had high values. Type of experiment: functional. The following applies: 9.37 µM.

The species entered for the next experiment is Homo sapiens. The experiment in a line: To identify inhibition of the IFN signalling (Jak-Stat) pathway via expression of an eGFP reporter gene under the control of an IFN-stimulated response element (ISRE) containing MxA promoter. The class given is functional. The following applies: 30 µM.
The target in experiment [7] is T4, Tyrosyl-tRNA synthetase, putative (Trypanosoma cruzi (strain CL Brener)) (UniProt Q4DSP6).
T4 sequence (whole entry): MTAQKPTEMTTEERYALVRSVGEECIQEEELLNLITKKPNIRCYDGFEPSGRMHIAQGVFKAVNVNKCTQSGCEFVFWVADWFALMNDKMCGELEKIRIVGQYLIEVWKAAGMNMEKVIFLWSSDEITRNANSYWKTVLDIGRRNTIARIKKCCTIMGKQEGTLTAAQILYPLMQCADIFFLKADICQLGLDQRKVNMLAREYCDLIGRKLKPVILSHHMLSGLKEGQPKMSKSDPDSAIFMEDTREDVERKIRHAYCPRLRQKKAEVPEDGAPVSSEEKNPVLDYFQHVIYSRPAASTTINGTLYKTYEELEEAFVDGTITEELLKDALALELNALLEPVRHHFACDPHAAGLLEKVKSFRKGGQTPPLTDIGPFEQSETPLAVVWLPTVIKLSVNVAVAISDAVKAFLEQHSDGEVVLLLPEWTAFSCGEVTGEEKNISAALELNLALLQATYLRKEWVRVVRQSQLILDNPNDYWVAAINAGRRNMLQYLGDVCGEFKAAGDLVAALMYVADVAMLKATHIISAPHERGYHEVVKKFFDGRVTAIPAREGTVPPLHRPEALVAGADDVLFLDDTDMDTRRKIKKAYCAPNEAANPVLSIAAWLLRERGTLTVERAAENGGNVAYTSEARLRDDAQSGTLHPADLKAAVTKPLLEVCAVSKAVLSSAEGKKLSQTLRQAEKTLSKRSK
Put plainly: Trypanosoma cruzi tyrosyl tRNA synthetase (TcYRS) _High Tyrosine SOP. Note: in the data most compounds retested in dose-response had high values. The class given is functional. The note with it: 30 µM.

Experiment [8] has as its target T4, Tyrosyl-tRNA synthetase, putative (Trypanosoma cruzi (strain CL Brener)). Put plainly: Trypanosoma cruzi tyrosyl tRNA synthetase (TcYRS) SOP. The note with it: 30 µM. The class given is functional.
Experiment [9] addresses Chromo domain-containing protein 1 (Saccharomyces cerevisiae (strain ATCC 204508 / S288c) (Baker's yeast)) (UniProt P32657). The experiment in a line: ScCHD-1 Enzyme Inhibition Assay. Note: in the data most compounds retested in dose-response had high values. The class given is functional. The note with it: 30 µM.

Sequence of Chromo domain-containing protein 1 (Saccharomyces cerevisiae (strain ATCC 204508 / S288c) (Baker's yeast)) (P32657 whole entry, the tested form may be a part): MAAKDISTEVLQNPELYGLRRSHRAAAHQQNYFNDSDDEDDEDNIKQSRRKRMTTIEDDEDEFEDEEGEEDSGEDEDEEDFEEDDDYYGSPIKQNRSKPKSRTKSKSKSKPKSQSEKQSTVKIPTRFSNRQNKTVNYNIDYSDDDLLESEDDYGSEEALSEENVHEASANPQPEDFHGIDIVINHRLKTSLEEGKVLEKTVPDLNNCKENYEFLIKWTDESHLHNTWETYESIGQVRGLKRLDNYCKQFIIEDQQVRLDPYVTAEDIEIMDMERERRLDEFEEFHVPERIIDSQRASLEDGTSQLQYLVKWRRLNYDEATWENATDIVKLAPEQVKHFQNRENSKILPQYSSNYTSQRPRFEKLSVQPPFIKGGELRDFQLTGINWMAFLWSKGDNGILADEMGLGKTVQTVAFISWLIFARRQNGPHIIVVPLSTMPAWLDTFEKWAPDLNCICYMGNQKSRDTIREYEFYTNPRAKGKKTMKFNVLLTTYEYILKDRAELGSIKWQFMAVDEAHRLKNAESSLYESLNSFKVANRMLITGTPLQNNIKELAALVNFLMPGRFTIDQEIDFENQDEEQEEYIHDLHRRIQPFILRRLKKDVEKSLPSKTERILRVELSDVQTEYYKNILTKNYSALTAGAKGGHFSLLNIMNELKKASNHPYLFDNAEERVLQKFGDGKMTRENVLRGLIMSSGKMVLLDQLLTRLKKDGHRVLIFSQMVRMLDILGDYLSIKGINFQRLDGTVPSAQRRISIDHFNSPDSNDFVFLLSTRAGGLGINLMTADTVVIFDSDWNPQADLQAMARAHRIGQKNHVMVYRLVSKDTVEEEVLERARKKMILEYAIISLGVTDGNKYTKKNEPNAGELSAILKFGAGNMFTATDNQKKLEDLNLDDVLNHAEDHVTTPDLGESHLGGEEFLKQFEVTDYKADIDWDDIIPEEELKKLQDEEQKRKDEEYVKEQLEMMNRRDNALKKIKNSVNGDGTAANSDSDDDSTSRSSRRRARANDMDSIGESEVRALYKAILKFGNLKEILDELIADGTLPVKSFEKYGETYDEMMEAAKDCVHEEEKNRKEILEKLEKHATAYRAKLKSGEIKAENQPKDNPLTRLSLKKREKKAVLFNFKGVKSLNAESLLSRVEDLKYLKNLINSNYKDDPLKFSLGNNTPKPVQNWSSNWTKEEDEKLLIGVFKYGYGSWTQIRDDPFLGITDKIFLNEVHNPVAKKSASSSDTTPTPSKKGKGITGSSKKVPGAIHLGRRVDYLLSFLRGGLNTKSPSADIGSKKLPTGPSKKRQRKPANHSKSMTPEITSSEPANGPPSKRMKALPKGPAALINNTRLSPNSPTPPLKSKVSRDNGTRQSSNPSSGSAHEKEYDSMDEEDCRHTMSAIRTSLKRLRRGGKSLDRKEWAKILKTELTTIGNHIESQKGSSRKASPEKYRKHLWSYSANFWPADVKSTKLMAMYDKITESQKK

For `Cn1c(CN2CCOCC2)nnc1C1CCN(C(=O)C2CCCC2)CC1`, the Percent Effect was determined as 0.739% in [1]; 13.5% in experiment [2]; 1.53% in [3]; 14.3% in experiment [4]; 3.09% in the experiment with Trypanosoma cruzi; 0.476% in [5]. For the same compound, the Percent Effect in experiment [6] was 20.9%; in the experiment listed under Homo sapiens, 2.19%; in experiment [7], 5.82%; in [8] it was 19.5%; in [9] it was -4.58%.

With `Cn1cnnc1C1CCCN(C(=O)NCc2ccc3c(c2)OCO3)C1` (stereo unspecified), the Percent Effect in experiment [1] was -5.4%; in experiment [2] it was -10.4%; in experiment [3], -2.19%; in [4] it was -7.32%; with Trypanosoma cruzi it was 3.43%; in [5] it was -12.8%. Moreover, the Percent Effect is 11.2% in experiment [6]; -5.11% in the experiment listed under Homo sapiens; 9.52% in [7]; 23.5% in [8]; -12.6% in [9].

On to `O=C(CCc1cccs1)N1CCCCC1Cn1cccn1` (stereo unspecified), for which the Percent Effect in experiment [1] was -6.87%; in experiment [2], 10.4%; in experiment [3] it was -2.34%; in [4], -15.4%; in the experiment on Trypanosoma cruzi, 5.19%; in [5], -1.47%. Also, the Percent Effect in experiment [6] is 10.4%; in the experiment filed under Homo sapiens it was 1.69%; in experiment [7], 5.71%; in [8], 21.2%; in experiment [9] it was -15.9%.

For `CCc1ncc(CNC2CC(=O)N(CCc3cccc(Cl)c3)C2)cn1` (stereo unspecified), the Percent Effect was -5.45% in experiment [1]; 13.7% in experiment [2]; -3.73% in experiment [3]; 5.67% in experiment [4]; 7.54% in the experiment with Trypanosoma cruzi; -3.59% in experiment [5]. In addition, the Percent Effect in experiment [6] is 6.76%; in the experiment listed under Homo sapiens it was 0.221%; in [7] it was 6.25%; in experiment [8], 11.1%; in experiment [9] it was -2.3%.

Turning to `CN(C)CC1CN(Cc2cccc(C(=O)N(C)C)c2)CCO1` (stereo unspecified), the Percent Effect in experiment [1] was -4.12%; in [2], 20.8%; in experiment [3], -4.76%; in experiment [4] it was -4.42%; in the experiment on Trypanosoma cruzi, -0.562%; in [5], 3.56%. Further, the Percent Effect in experiment [6] is 14.7%; in the experiment filed under Homo sapiens it was 20.8%; in experiment [7] it was 10.7%; in experiment [8], 14.6%; in experiment [9], -5.94%.

On to `O=S1(=O)COCCN1Cc1ccc(Cl)c(F)c1`, for which the Percent Effect is 0.108% in experiment [1]; 16.2% in [2]; -3.31% in experiment [3]; 17.6% in [4]; 3.28% with Trypanosoma cruzi; 2.38% in experiment [5]. The Percent Effect in experiment [6] was 14.7%; in the experiment listed under Homo sapiens, 0.549%; in experiment [7] it was 5.82%; in experiment [8] it was 14.6%; in [9], -5.23%.

`CCS(=O)(=O)N1CCC(c2nnc(CN3CCOCC3)n2C)CC1`: the Percent Effect in experiment [1] was -3.22%; in [2] it was 18.7%; in experiment [3], -2.94%; in experiment [4] it was 20%; with Trypanosoma cruzi it was 3.8%; in experiment [5] it was 5.73%. Further, the Percent Effect in experiment [6] is 14.5%; in the experiment listed under Homo sapiens, 3.52%; in experiment [7], 9.29%; in [8] it was 21%; in experiment [9], -5.76%.

On to `CC(=O)c1cccc(NC(=O)Cn2cc(I)cn2)c1`, for which the Percent Effect in experiment [1] was -6.3%; in [2], -2.63%; in [3] it was 12%; in experiment [4] it was 2.47%; in the experiment on Trypanosoma cruzi, -2.43%; in experiment [5] it was 11.8%. Also, the Percent Effect was 9.3% in experiment [6]; -2.61% in the experiment listed under Homo sapiens; -2.13% in experiment [7]; 2.6% in experiment [8]; 63% in experiment [9].

`Cc1ccc(NC2CCN(C(=O)CN(C)C3CC3)CC2)nn1`: the Percent Effect is -4.6% in experiment [1]; -6.33% in experiment [2]; -0.261% in [3]; 16.3% in experiment [4]; -3.79% in the experiment on Trypanosoma cruzi; 0.645% in experiment [5]. Further, the Percent Effect was 6.69% in [6]; -12.3% in the experiment filed under Homo sapiens; 4.17% in experiment [7]; 7.59% in [8]; -6.68% in experiment [9].

For `O=C(c1ccccn1)N1C[C@@H]2CC[C@H](C1)N(C(=O)CCc1cccs1)C2`, the Percent Effect is -6.27% in experiment [1]; 5.2% in experiment [2]; 2.15% in experiment [3]; 9.38% in [4]; 6.59% with Trypanosoma cruzi; -74.5% in experiment [5]. The Percent Effect is 13.1% in experiment [6]; -10.3% in the experiment filed under Homo sapiens; 3.23% in [7]; 8.64% in [8]; 2.24% in [9].

Take `CCc1cnc(CNc2ccc(C(=O)N3CCCC(C)C3)cc2C)o1` (stereo unspecified): the Percent Effect is -1.36% in experiment [1]; -5.2% in experiment [2]; 6.76% in experiment [3]; -0.151% in [4]; -0.936% in the experiment on Trypanosoma cruzi; -1.78% in [5]. Moreover, the Percent Effect in experiment [6] is 8.78%; in the experiment filed under Homo sapiens it was 25.1%; in [7] it was -0.971%; in experiment [8], 0%; in [9] it was -5.54%.
